According to PubChem BioAssay (Tox21):
Several values for one entry are separate records, joined by “and”; a condition that tells them apart may be missing. Equal entries are not always repeated. Values without a mark were called inactive. Inconclusive results are not listed. Where a call stands in place of a potency, no number is given. Activity calls are given as the source filed them. Unless noted, calls come from the whole dose curve; as a rule, active = well fitted curve in the direction sought with a large enough effect in the repeat runs; inconclusive = weak or mixed curves; inactive = no such curve, though single readings can be large; an effect the other way counts as inactive or inconclusive.

Key:
[1] = qHTS assay to identify small molecule agonists of the estrogen receptor alpha (ER-alpha) signaling pathway in the presence of an antagonist - cell viability counter screen (AID 1259386);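 note: series mostly up to about 92 µM; cells exposed to compounds for 22 h at 37 °C before the viability read; nearly all actives have a fitted effect of over 30% in size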
Method in brief: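 Viability counter screen using VM7Luc4E2 (full-length ER-alpha, four ERE-luciferase). The cells were treated with compounds alongside ICI-182,780 10.0nM for 22hr, and live-cell protease fluorescence was quantified with CellTiter-Fluor.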

[2] = biological target: Progesterone receptor (Homo sapiens) (UniProt P06401); experiment: qHTS assay to identify small molecule agonists of the progesterone receptor (PR) signaling pathway (AID 1346784; calls by dose curve; note: nearly all actives have a fitted effect of over 30% in size)
Sequence of Progesterone receptor (Homo sapiens) (P06401 whole entry, looked up): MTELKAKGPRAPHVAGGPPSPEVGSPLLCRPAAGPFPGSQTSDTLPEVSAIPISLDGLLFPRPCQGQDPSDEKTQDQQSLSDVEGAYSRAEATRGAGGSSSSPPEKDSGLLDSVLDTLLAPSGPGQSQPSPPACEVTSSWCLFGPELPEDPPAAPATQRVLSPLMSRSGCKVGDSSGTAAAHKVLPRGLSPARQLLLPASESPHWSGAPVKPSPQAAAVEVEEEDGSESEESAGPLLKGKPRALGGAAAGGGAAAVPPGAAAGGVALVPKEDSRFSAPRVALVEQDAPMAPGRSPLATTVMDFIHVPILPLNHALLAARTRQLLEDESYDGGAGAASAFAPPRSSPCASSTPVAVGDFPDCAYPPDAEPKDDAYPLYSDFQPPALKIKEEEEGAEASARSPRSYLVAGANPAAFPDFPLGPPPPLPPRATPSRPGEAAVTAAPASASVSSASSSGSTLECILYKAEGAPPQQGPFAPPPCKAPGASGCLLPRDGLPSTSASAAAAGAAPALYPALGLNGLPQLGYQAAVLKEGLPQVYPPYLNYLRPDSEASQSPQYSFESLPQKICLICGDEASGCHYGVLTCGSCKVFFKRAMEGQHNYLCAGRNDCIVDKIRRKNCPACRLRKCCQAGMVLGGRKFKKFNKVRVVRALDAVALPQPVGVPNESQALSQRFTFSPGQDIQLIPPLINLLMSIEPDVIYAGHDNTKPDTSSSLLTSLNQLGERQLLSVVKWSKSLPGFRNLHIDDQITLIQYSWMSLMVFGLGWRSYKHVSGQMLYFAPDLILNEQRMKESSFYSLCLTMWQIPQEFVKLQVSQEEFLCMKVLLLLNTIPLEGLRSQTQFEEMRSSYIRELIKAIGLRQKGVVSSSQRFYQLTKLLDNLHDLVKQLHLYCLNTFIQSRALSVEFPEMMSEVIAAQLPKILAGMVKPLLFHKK
Method in brief: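 PR-UAS-bla HEK 293T cells (beta-lactamase reporter under UAS) in 2% charcoal-stripped FBS, dosed with 23 nL compound after 6 hr, incubated 16hr at 37C. LiveBLAzer B/G FRET substrate added, fluorescence read after 2 hours.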

[3] = biological target: Progesterone receptor (Homo sapiens) (UniProt P06401); experiment: qHTS assay to identify small molecule antagonists of the progesterone receptor (PR) signaling pathway (AID 1346795; active = well fitted inhibition curve with a large enough effect in the signal ratio in the repeat runs, not every such curve was filed as active; the % refers to the signal ratio; note: potency is the fitted concentration of half-maximal effect)
Method in brief: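 PR-UAS-bla HEK293T cells with beta-lactamase reporter under UAS control, in 2% charcoal-stripped FBS, treated with compounds plus 1 nM promegestone (R5020, final) for 16 hr at 37C. Read-out: FRET beta-lactamase substrate fluorescence after 2 hr at room temperature.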

[4] = qHTS assay to identify small molecule agonists of the progesterone receptor (PR) signaling pathway - cell viability counter screen (AID 1346799; calls by dose curve; note: nearly all actives have a fitted effect of over 45% in size)
Method in brief: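 Counter screen in the PR-UAS-bla HEK293T wells (2% charcoal-stripped FBS, 16 h compound exposure at 37 C) after the bla read. CellTiter-Glo added, 30 min at room temperature, luminescence read as cell viability.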

[5] = qHTS assay to identify small molecule antagonists of the TGF-beta/Smad signaling pathway - cell viability counter screen (AID 1346824); note: nearly all actives have a fitted effect of over 50% in size
Method in brief: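 Cytotoxicity counter-screen run in the same wells as the beta-lactamase Smad reporter read: CellTiter-Glo luminescence after 30 min at room temperature. HEK 293T SBE-bla cells had 5 hr compound exposure at 37 C with TGF-beta1 (0.25 ng/mL stock).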

[6] = qHTS assay to identify small molecule agonists of the TGF-beta/Smad signaling pathway - cell viability counter screen (AID 1346829); note: top concentration of the series differs between compounds; nearly all actives have a fitted effect of over 45% in size
Method in brief: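 SBE-bla HEK 293T cells plated overnight, compound exposure 5 hr at 37 C. Viability read in the same wells by CellTiter-Glo luminescence after 30 min at room temperature, following the beta-lactamase read.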

[7] = biological target: Thyrotropin-releasing hormone receptor (Homo sapiens) (UniProt P34981); experiment: qHTS assay to identify small molecule antagonists of the thyrotropin-releasing hormone receptor (TRHR) signaling pathway (AID 1346877; active = well fitted inhibition curve with a large enough effect in the repeat runs, not every such curve was filed as active; note: series mostly up to about 51 µM)
Sequence of Thyrotropin-releasing hormone receptor (Homo sapiens) (P34981 whole entry, looked up): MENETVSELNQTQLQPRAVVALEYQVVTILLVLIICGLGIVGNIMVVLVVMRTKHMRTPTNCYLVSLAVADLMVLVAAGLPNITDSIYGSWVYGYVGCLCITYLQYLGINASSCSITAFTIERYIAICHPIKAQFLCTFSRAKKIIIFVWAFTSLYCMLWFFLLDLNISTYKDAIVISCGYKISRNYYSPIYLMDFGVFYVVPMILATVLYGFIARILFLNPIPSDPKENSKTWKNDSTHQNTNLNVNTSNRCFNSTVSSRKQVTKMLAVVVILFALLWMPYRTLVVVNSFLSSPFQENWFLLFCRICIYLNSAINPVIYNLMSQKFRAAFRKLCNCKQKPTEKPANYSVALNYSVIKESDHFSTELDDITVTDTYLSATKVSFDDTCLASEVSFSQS
Method in brief: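 Following an 18 h incubation at 37 °C and a 2 h calcium dye load, TRHR-HEK293 cells were exposed to compound (5 min, room temperature) and challenged with TRH, 1 nM final.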

[8] = biological target: Thyrotropin-releasing hormone receptor (Homo sapiens) (UniProt P34981); experiment: qHTS assay to identify small molecule agonists of the thyrotropin-releasing hormone receptor (TRHR) signaling pathway (AID 1346891; calls by dose curve; note: series mostly up to about 58 µM)
Method in brief: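 HEK293 cells expressing TRHR plated 18 h at 37 C/5% CO2, calcium dye-loaded 2 h at 37 C, then compound added (agonist mode); kinetic calcium fluorescence read 3 min at 1 s intervals; 15 concentrations in triplicate.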

[9] = Human pregnane X receptor (PXR) small molecule agonists, qHTS cell viability counter screen (AID 1346977); note: nearly all actives have a fitted effect of over 50% in size
Method in brief: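 PXR-Luc HepG2 cells (2,000/well, 5% charcoal-stripped FBS) preincubated 5 hr, then exposed to compounds 24 hr at 37 C. Viability read in the same wells by CellTiter-Fluor fluorescence, reagent added at 23 hr, 1 hr incubation.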

[10] = Caspase-3/7 induction in HepG2 cells by small molecules, qHTS assay (AID 1346978); note: nearly all actives have a fitted effect of over 15% in size
Method in brief: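 Caspase-3/7 induction was measured by Caspase-Glo 3/7 luminescence (30 min, room temperature) after a 17 hr compound exposure of wild-type HepG2 cells seeded at 2,000 per well and pre-incubated 5 hr.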

[11] = Caspase-3/7 induction in CHO-K1 cells by small molecules, qHTS cell viability counter screen (AID 1346979); note: nearly all actives have a fitted effect of over 35% in size
Method in brief: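 Wild-type CHO-K1 cells (1,500/well) treated with compound after 5 h plating; after 16 h at 37C, viability read as CellTiter-Fluor fluorescence following 1 h reagent incubation, in the same wells as the caspase read.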

[12] = Caspase-3/7 induction in CHO-K1 cells by small molecules, qHTS assay (AID 1346980); note: nearly all actives have a fitted effect of over 15% in size
Method in brief: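 Luminescent Caspase-Glo 3/7 read (30min, room temperature) quantified apoptosis induction. Cells were wild-type CHO-K1, treated with compound for 17hr at 37 C and 5% CO2.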

[13] = Caspase-3/7 induction in HepG2 cells by small molecules, qHTS cell viability counter screen (AID 1346981); note: series mostly up to about 92 µM; nearly all actives have a fitted effect of over 30% in size
Method in brief: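 Viability determined by CellTiter-Fluor fluorescence in HepG2 wells also used for the luminescent Caspase-Glo 3/7 read. Compounds were present for 16 hr at 37 C, 5% CO2 before reagent addition.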

[14] = biological target: Nuclear receptor subfamily 1 group I member 2 (Homo sapiens) (UniProt O75469); experiment: Human pregnane X receptor (PXR) small molecule agonists, qHTS assay (AID 1346982); note: nearly all actives have a fitted effect of over 35% in size
Sequence of Nuclear receptor subfamily 1 group I member 2 (Homo sapiens) (O75469 whole entry, looked up): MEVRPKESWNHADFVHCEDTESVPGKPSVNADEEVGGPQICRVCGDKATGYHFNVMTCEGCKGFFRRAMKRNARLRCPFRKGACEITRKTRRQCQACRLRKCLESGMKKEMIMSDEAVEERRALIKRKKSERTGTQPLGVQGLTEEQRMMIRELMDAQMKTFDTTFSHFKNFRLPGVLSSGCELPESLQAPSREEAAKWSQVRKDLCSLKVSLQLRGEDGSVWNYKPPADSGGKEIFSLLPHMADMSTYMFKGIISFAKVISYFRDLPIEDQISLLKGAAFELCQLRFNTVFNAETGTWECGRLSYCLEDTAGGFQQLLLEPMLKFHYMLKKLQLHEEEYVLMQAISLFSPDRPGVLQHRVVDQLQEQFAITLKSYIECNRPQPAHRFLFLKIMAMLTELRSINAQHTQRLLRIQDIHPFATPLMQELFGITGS
Method in brief: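 Compound-induced hPXR transactivation of a CYP3A4 luciferase reporter was scored in HepG2 PXR-Luc cells over 24 hr at 37 C, 5% CO2, by luminescence.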

[15] = biological target: Cytochrome P450 2D6 (Homo sapiens) (UniProt P10635); experiment: Cytochrome P450 Family 2 Subfamily D Member 6 (CYP2D6) small molecule antagonists: luciferase reporter qHTS assay (AID 1671196); note: series mostly up to about 120 µM; nearly all actives have a fitted effect of over 50% in size
Sequence of Cytochrome P450 2D6 (Homo sapiens) (P10635 whole entry, looked up): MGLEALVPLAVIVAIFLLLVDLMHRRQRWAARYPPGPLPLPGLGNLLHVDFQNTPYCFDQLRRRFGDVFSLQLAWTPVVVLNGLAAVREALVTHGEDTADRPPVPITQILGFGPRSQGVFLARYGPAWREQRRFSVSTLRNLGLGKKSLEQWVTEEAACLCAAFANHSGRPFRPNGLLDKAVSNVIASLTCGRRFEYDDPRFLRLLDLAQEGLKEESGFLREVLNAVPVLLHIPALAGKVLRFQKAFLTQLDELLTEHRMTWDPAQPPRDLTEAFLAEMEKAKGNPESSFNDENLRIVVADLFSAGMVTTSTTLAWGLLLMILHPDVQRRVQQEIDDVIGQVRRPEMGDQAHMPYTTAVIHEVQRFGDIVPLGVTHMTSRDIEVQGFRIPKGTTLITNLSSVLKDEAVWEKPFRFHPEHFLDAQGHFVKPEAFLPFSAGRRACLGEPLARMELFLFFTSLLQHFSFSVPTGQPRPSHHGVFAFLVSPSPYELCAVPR
Method in brief: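 Each well received CYP2D6 with its proluciferin substrate and chemical, sat 10 min, then got NADPH regeneration solution for 1 h at room temperature. Luminescence in RLU served as the activity measure.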

[16] = qHTS assay to identify small molecule agonists of the TGF-beta/Smad signaling pathway (AID 1346859; active = well fitted activation curve with a large enough effect in the signal ratio in the repeat runs, not every such curve was filed as active; the % refers to the signal ratio; note: series mostly up to about 77 µM)
Method in brief: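 SBE-bla HEK293T cells plated overnight, then compound exposure for 5 h at 37 C. Beta-lactamase reporter read with LiveBLAzer B/G FRET substrate after 2 h at room temperature, fluorescence at 405 nm excitation, 460/530 nm emission.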

[17] = biological target: Nuclear receptor subfamily 1 group I member 2 (Rattus norvegicus) (UniProt Q9R1A7); experiment: Rat pregnane X receptor (rPXR) activation by small molecules, qHTS assay (AID 1346983); settings: rPXR luciferase reporter cells, One-Glo luminescence, 24 h; max activation: stronger effect = higher value; note: nearly all actives have a fitted effect of over 20% in size
Sequence of Nuclear receptor subfamily 1 group I member 2 (Rattus norvegicus) (Q9R1A7 whole entry, looked up): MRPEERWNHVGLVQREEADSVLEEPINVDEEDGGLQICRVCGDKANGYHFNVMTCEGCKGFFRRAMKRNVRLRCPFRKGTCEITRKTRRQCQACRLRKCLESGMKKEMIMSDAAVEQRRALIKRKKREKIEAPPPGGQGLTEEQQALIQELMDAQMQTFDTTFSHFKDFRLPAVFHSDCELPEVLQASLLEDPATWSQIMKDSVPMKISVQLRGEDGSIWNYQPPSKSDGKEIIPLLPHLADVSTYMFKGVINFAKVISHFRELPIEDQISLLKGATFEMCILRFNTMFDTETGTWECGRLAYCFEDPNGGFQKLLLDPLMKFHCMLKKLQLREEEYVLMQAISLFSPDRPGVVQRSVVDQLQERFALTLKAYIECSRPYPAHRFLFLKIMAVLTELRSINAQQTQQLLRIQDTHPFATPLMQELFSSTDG
Method in brief: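 Luminescent readout (One-Glo luciferase, 30 min room temperature) followed 24 hr compound treatment at 37 C of rPXR cells plated 2,000 per well and preincubated 5hr; qHTS format with compounds delivered in DMSO.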

[18] = biological target: Nuclear receptor subfamily 1 group I member 2 (Homo sapiens) (UniProt O75469); experiment: Human pregnane X receptor (PXR) activation by small molecules, qHTS assay (AID 1346985); note: nearly all actives have a fitted effect of over 40% in size
Method in brief: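 DPX-2 cells (HepG2 co-transfected with a PXR response element and a CYP3A4-promoter luciferase construct) were seeded at 2,000 per well, rested 5 hr at 37C, then exposed to DMSO-dissolved compounds for 24 hr. Activation was read as luciferase luminescence.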

[19] = qHTS assay to identify small molecule antagonists of the progesterone receptor (PR) signaling pathway - cell viability counter screen (AID 1346798); note: series mostly up to about 92 µM; nearly all actives have a fitted effect of over 50% in size
Method in brief: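 PR-UAS-bla HEK293T cells, 3,000/well in 2% charcoal-stripped FBS medium, dosed with compounds plus R5020 agonist and incubated 16 h at 37C. Viability then measured in the same wells by CellTiter-Glo luminescence after 30 min at RT.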

Row | Structure (SMILES) | Potency [1] | outcome [2] | Potency [3] | Potency [4] | Potency [5] | Potency [6] | outcome [7] | Potency [8] | Potency [9] | outcome [10] | Potency [11] | Potency [12] | Potency [13] | Potency [14] | Potency [15] | outcome [16] | max activation [17] | Potency [18] | Potency [19]
1 | O=C(Cl)c1c(Cl)cccc1Cl | inactive | inactive | inactive | inactive | inactive | inactive | inactive | inactive | inactive | inactive | inactive | inactive | inactive | inactive | inactive |  |  |  | 
2 | Nc1cnn([C@@H]2O[C@H](CO)[C@@H](O)[C@H]2O)c(=O)n1 | inactive | inactive | 19.4 µM (active) | inactive | inactive | inactive | inactive | inactive | inactive | inactive |  | inactive | inactive | inactive | inactive | inactive |  |  | 
3 | O=C(O)Cc1sc(-c2ccccc2)nc1-c1ccc(Cl)cc1 | inactive | inactive | inactive |  | inactive | inactive | inactive | inactive |  | inactive | inactive | inactive | inactive | inactive | inactive |  | 0.948% | inactive | 
4 | O=C(O)C1CCC(C(=O)O)CC1 (stereo not drawn) | inactive | inactive |  | inactive | inactive | inactive | inactive | inactive | inactive | inactive | inactive |  | inactive | inactive |  | inactive |  |  | inactive
5 | COc1ccc(C(C)=O)cc1 | inactive | inactive | inactive | inactive | inactive | inactive |  | inactive | inactive | inactive | inactive | inactive | inactive | inactive | inactive | inactive |  |  | 
6 | CCCCOC(O)CC (stereo not drawn) | inactive | inactive | inactive |  | inactive | inactive |  | inactive | inactive | inactive | inactive | inactive | inactive | inactive | inactive | inactive |  |  | 
7 | CC(=O)Nc1ccc(/C=N/NC(N)=S)cc1 | inactive | inactive | inactive |  | inactive | inactive |  |  | inactive | inactive | inactive | inactive | inactive | inactive | inactive | inactive | -4.57% and -9.49% | inactive | inactive
8 | C#CCOC(=O)[C@@H](C)Oc1ccc(Oc2ncc(Cl)cc2F)cc1 | inactive | inactive | inactive |  | inactive | inactive |  | inactive | inactive | inactive | inactive | inactive | inactive | inactive |  | inactive |  |  | inactive
